An excerpt weighted towards active compounds, which were near 1.2% of everything screened.
PrP UTR inh = inhibition of PrP 5' UTR reporter expression; cell-based PrP 5' UTR mRNA reporter, plate reader; inhibition, % (test concentration not listed); 0.35% of 340,000 active; in the data active = inhibition above about 52%; also: 0 = median of the neutral control wells
TcdB GH inh = blocks C. difficile toxin B glycohydrolase activity; P18177; TcdB glycohydrolase enzymatic assay, plate reader; inhibition, % at 9.99 µM; 0.24% of 350,000 active; in the data active = inhibition above about 10%
Target sequence (P18177 whole entry, looked up): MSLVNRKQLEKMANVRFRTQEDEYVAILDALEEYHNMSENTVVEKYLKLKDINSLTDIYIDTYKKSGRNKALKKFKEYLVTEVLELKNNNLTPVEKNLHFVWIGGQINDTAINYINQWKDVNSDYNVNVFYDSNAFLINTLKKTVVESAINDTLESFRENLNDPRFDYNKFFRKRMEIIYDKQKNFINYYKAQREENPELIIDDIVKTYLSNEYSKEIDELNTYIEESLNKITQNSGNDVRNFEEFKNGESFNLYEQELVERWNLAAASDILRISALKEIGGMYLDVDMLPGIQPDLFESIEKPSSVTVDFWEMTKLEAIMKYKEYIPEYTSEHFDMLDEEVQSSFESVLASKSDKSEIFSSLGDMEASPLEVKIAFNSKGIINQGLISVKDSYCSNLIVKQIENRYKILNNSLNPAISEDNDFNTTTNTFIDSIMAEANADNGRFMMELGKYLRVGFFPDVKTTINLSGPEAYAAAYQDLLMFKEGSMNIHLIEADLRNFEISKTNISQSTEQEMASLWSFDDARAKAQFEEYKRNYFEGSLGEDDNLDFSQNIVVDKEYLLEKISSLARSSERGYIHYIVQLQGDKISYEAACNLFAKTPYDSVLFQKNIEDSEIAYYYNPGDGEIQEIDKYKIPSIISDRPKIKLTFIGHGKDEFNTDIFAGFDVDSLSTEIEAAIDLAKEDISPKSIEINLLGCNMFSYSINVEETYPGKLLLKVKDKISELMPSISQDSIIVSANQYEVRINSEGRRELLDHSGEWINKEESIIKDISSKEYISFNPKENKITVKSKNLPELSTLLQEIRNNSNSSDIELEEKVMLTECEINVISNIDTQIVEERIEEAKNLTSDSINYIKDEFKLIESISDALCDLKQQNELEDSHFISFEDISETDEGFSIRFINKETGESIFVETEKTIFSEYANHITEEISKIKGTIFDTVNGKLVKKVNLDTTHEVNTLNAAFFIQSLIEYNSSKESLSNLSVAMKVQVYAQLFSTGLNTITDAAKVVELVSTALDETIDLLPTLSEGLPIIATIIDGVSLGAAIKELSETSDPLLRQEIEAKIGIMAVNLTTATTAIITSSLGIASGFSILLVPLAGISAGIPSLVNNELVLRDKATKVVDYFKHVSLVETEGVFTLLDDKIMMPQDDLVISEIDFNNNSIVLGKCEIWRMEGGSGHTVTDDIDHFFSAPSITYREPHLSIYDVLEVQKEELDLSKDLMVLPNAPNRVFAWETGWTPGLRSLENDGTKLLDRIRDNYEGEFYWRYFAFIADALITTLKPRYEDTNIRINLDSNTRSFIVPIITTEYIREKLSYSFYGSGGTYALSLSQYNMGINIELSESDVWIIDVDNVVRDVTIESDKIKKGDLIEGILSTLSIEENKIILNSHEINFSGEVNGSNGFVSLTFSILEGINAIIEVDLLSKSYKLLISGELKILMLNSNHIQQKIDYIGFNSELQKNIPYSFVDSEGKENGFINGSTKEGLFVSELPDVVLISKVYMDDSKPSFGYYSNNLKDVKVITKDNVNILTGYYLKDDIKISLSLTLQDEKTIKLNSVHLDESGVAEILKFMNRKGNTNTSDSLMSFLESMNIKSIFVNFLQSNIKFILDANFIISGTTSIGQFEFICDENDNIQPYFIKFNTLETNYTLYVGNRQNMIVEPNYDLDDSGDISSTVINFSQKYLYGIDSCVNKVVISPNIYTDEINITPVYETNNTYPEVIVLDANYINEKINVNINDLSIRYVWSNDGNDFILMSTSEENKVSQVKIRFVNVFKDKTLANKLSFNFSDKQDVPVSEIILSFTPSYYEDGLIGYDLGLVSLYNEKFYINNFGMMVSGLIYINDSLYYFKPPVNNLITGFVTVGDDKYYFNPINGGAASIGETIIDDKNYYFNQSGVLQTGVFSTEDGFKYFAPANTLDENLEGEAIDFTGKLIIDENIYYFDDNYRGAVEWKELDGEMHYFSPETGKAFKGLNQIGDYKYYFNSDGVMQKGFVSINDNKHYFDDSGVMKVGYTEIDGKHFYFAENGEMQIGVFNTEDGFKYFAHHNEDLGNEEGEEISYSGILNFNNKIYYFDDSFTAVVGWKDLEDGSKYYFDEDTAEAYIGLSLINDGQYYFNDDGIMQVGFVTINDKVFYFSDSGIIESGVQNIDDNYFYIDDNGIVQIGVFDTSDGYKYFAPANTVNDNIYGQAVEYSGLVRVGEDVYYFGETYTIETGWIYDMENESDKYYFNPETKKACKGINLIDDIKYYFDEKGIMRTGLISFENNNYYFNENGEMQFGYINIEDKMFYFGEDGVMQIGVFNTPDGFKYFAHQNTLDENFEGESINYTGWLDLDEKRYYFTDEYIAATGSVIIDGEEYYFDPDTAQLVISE
RN4220 kill = kills Staphylococcus aureus RN4220; AID 1259311; S. aureus RN4220 growth, OD600, 16 h; inhibition, % (test concentration not listed); 0.33% of 330,000 active; in the data active = inhibition above about 85%;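 also: plate controls were untreated cells for no effect and reference antibiotic for full effect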
PfHsp40 rescue = compounds rescuing yeast from Plasmodium falciparum HSP40 toxicity; AID 504582; growth rescue, % at 12.5 µM; 0.68% of 340,000 active; S. cerevisiae expressing PfHsp40, growth rescue, ATP luminescence; in the data active = growth rescue above about 28%, passing the limit was not always enough;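 also: yeast W303a lacking pdr1 and pdr3 grown in galactose medium; growth measured after three days at 30 °C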
Sa ugtP lethal = kills S. aureus RN4220 lacking UgtP; 0.54% of 330,000 active; AID 1259309; S. aureus RN4220 ugtP deletion, OD600 growth, 16 h; growth inhibition, % (no concentration beside the values); in the data active = growth inhibition above about 68%;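 also: plate controls were untreated wells for no effect and antibiotic for full effect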
PrP UTR cherry = prion 5' UTR mRNA inhibition, cherry-pick retest; shares compounds with PrP UTR inh; cell-based prion protein 5' UTR reporter, plate reader; inhibition, % at 2.5 µM; 48% of 1,100 active; in the data active = inhibition above about 54%
Starred values were filed as active, the others as inactive; u = inconclusive; x = no result shown.

SMILES	PrP UTR inh	TcdB GH inh	RN4220 kill	PfHsp40 rescue	Sa ugtP lethal	others
CCC(C)C1NC(=O)C(NC(=O)C(CC(C)C)N(C)C(=O)C2CCCN2C(=O)C(C)O)C(C)OC(=O)C(Cc2ccc(OC)cc2)N(C)C(=O)C2CCCN2C(=O)C(CC(C)C)NC(=O)[C@H](C)C(=O)[C@H](C(C)C)OC(=O)CC1O (stereo partly drawn)	94*	-3	x	-1	x	PrP UTR cherry=96*
CCC(=O)c1ccc(Oc2nc3c(c(=O)n(C)c(=O)n3C)n2CC)cc1	58*	1	0	1	10	PrP UTR cherry=7
COC(=O)CCC(=O)NC(=S)Nc1sc(C)c(C)c1C(N)=O	67*	x	x	-1	x	PrP UTR cherry=86*
C=CCN1c2ccccc2[C@]23CC(C(=O)OC)N(C(=O)NCCC)C2=NC(C(=O)OC)=C(C(=O)OC)C13 (stereo partly drawn)	x	x	-1	x	8
C[C@@H]1CN([C@@H](C)CO)C(=O)c2cc(NC(=O)C3CC3)ccc2O[C@@H]1CN(C)C(=O)Nc1ccc(C(F)(F)F)cc1	x	3	x	x	x
COc1ccccc1-c1nnc2n1N=C(c1ccc(O)c(O)c1)CS2	61*	x	5	0	-9	PrP UTR cherry=90*
O=C(O)c1cc(NS(=O)(=O)c2ccc(NCc3ccccc3)c([N+](=O)[O-])c2)cc(C(=O)O)c1	-20	-4	3	0	-5
O=C(Nc1cccc(O)c1)c1cc(-c2ccc3c(c2)OCO3)on1	58*	2	x	-2	x	PrP UTR cherry=u
CC(C)CC#Cc1cnc2c(c1)C(=O)N([C@@H](C)CO)C[C@H](C)[C@@H](CN(C)Cc1cccc(F)c1)O2	x	0	x	x	x
Oc1ccc(/C=C/c2ccc3ccccc3n2)cc1	57*	6	-5	-4	-5	PrP UTR cherry=u
COc1cc(/C=C/C(=O)OCC(=O)Nc2ccc3c(c2)OCCO3)ccc1O	-21	x	0	1	2
Cc1ccc(-c2n[nH]c(=S)n2/N=C/c2ccc(C)s2)cc1	66*	x	x	-2	x	PrP UTR cherry=8
COC(=O)c1nn(-c2ccc3c(c2)CCN3C(C)=O)cc1O	82*	x	7	1	5	PrP UTR cherry=81*
COc1ccc(C(=O)N/N=C/C23CC[C@@H](O)CC2(O)CC[C@@H]2[C@@H]3CCC3(C)C(C4=CC(=O)OC4)CCC23O)cc1 (stereo partly drawn)	-25	1	x	-1	x
COc1ccc(NC(=O)NC=Cc2ccco2)cc1	x	x	8	x	-4
COc1cccc(-c2ccc([C@H]3[C@@H](CO)N4CCCCN(C(=O)NC(C)C)C[C@H]34)cc2)c1	x	0	x	x	x
CCOc1ccc2c(c1)C(C)=CC(C)(C)N2S(=O)(=O)c1ccc(C)cc1	66*	4	13	11	23	PrP UTR cherry=87*
O=S(=O)(Nc1nc2ccccc2nc1N1CCc2ccccc2C1)c1ccc(Cl)cc1	-35	x	x	1	x
O=C(O)c1cccc(Cn2c(Cl)c(C=NNc3ccccc3)sc2=O)c1	x	x	94*	x	97*
CCOc1ccc(OCc2cccc(C(=O)N3CCCC3)c2)cc1	7	2	0	-1	2
COCC(C)n1c(C)cc(C(=O)COC(=O)c2cccn2C)c1C (stereo not drawn)	67*	0	0	-2	1	PrP UTR cherry=u
O=C(Oc1cc(=O)oc2c1c(=O)n1c3c(cccc23)CC1)c1ccc(F)cc1	x	0	x	x	x
CCOc1ccc(C2=Nn3c(nnc3-c3ccccc3OC)SC2)cc1	69*	x	3	-1	-6	PrP UTR cherry=88*
CN(C)S(=O)(=O)c1cccc(NC(=S)NN=Cc2ccc(O)c(O)c2O)c1	x	x	14	x	-3
CC(=O)NC(Cc1ccccc1)C(=O)O (stereo not drawn)	-36	2	3	1	0
SMILES	PrP UTR inh	TcdB GH inh	RN4220 kill	PfHsp40 rescue	Sa ugtP lethal	others
C[C@H]1CN([C@@H](C)CO)C(=O)c2cccc(NS(=O)(=O)c3cn(C)cn3)c2O[C@H]1CN(C)Cc1ccc(C(=O)Nc2ccccc2N)cc1	x	-1	x	x	x
COC(=O)C12OCC34C(CC5C(C)=C(O)C(=O)CC5(C)C3C(O)C1O)OC(=O)C(OC(=O)C=C(C)C)C24 (stereo not drawn)	83*	-6	x	1	x	PrP UTR cherry=86*
CC(C(=O)NCCCn1ccnc1)(c1ccccc1)c1ccccc1	-21	0	5	0	12
Cc1ccccc1C[n+]1cccc2ccccc21	-22	0	2	-1	3
O=C(O)c1cccc(COc2ccc(CO)cc2Cl)c1	93*	-2	9	0	0	PrP UTR cherry=93*
CC(C)(S)[C@@H](N)C(=O)O	64*	1	x	1	x	PrP UTR cherry=10
C[C@@H]1CN([C@H](C)CO)C(=O)c2cc(C#Cc3cccnc3)cnc2O[C@@H]1CN(C)Cc1ccncc1	x	-2	x	x	x
Cc1nnc(SCc2ccccc2CSc2nnc(C)s2)s1	60*	x	2	-1	6	PrP UTR cherry=14
Cc1ccccc1C(=O)O/N=C(\N)c1ccccc1	56*	1	5	-1	1	PrP UTR cherry=55*
NC(=O)C1CCN(C2CC(=O)N(c3cccc(F)c3)C2=O)CC1 (stereo not drawn)	-12	x	1	6	1
OC(c1ccccc1)(c1ccccc1)c1ccncc1	-26	1	-3	-1	-9
Cc1ccc(C(=O)N2C3C=CC(C3)C2(C(F)(F)F)C(F)(F)F)cc1 (stereo not drawn)	86*	x	6	6	-4	PrP UTR cherry=-12
C[C@H](CO)N1C[C@H](C)[C@H](CN(C)C(=O)CN(C)C)Oc2cc(C#Cc3ccc(F)cc3)ccc2S1(=O)=O	x	2	x	x	x
Cc1cccc(-c2nc(=S)c3c(n2Cc2ccco2)CCCC3)c1	-5	x	2	1	42
ON=C1c2ccccc2-c2ccc(O)cc21	14	15*	x	7	x
COc1ccc(-c2c(C#Cc3ccc(N(C)C)cc3)c3ccccc3n2C)cc1	-12	0	x	0	x
CC(=O)CSc1ccc(-c2nc3cc(C)c(C)cc3[nH]2)cn1	82*	2	4	0	5	PrP UTR cherry=74*
Cc1nc(N)nc(N)c1Oc1ccc(Cl)cc1	-6	1	11	0	11
CC(C)c1c(C(=O)NN=Cc2ccccc2OCc2c(F)cccc2Cl)nnn1-c1nonc1N	x	x	-12	x	73
O=C(OCC(F)(F)F)c1cccc(COc2ccc3ccccc3c2)c1	63*	x	4	2	24	PrP UTR cherry=66*
OCCC#Cc1c(-c2ccsc2)sc2ccccc12	-9	1	-3	56*	13
Cc1ccccc1-c1cnc2c(c1)C(=O)N([C@@H](C)CO)C[C@H](C)[C@@H](CN(C)Cc1cncnc1)O2	x	-6	x	x	x
C[C@H](CO)N1C[C@H](C)[C@@H](CN(C)S(C)(=O)=O)Oc2ccc(NS(=O)(=O)c3cn(C)cn3)cc2C1=O	90*	-7	3	-3	2	PrP UTR cherry=1
CC(=O)O[C@H]1[C@@H](O)[C@H](O)[C@H](Oc2c(O)c(C)c3c4c2[C@@H](C)CC[C@@H]4[C@@H](C)C[C@H]3C=C(C)C)O[C@H]1C	-21	-1	x	125*	x
CCNC(=O)C[C@@H]1CC[C@@H]2[C@H](COC[C@H](O)CN2C(=O)c2ccccn2)O1	x	0	x	x	x
SMILES	PrP UTR inh	TcdB GH inh	RN4220 kill	PfHsp40 rescue	Sa ugtP lethal	others
CC(C)CCCCCCCCCCCCC(=O)NCC(=O)NC1C(O)C(O)C(Nc2ncnc3nc[nH]c23)OC1C(O)CO (stereo not drawn)	89*	x	x	-2	x	PrP UTR cherry=86*
O=S(=O)(c1ccccc1)N1CCN(c2ncnc3scc(-c4ccccc4)c23)CC1	-45	1	96*	1	98*
CCOC(=O)C[N+](C)(C)CCOC1CC2CCC1(C)C2(C)C (stereo not drawn)	-11	x	1	0	13
CC(=O)NCCc1nc2ccccc2n1Cc1ccccc1	-11	1	3	-2	1
CN(C)CC(=O)Nc1ccc2c(c1)[C@H]1C[C@@H](CC(=O)N3CCc4ccccc4C3)O[C@@H](CO)[C@H]1O2	x	0	x	x	x
O=C(C[C@@H]1CC[C@@H]2NC[C@@H](O)COC[C@H]2O1)NCCc1ccccc1	x	1	x	x	x

Assay outcomes as filed in PubChem.
